# High-throughput results as filed in PubChem.
# Sampled rows, rich in hits. Any-hit rate of the full collection: about 2.9%.
# PAFAH1B3 FP inh – inhibitors of human PAFAH1B3; recombinant PAFAH1B3, FP-rhodamine probe, fluorescence polarization; AID 492972; inhibition, % at 3.39 µM; hit rate 0.28% among 340,000; Q15102;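 active = inhibition above the screen-wide average of all tested compounds plus 3 SD, cut at about 25% in these data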;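 also: 0% = enzyme with DMSO only and 100% = wells lacking PAFAH1B3 protein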
# Target sequence (Q15102 whole entry, looked up): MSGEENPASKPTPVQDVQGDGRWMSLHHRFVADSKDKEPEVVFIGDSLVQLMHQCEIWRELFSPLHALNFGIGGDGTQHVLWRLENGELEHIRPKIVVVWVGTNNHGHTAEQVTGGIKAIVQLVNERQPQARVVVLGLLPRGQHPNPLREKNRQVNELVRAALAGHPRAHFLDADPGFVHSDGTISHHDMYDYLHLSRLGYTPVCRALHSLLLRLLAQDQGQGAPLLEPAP
# PAFAH2 inh – inhibitors of human PAFAH2; Q99487; recombinant PAFAH2, FP-rhodamine activity probe, fluorescence polarization; inhibition, % at 3.39 µM; hit rate 0.99% among 340,000; AID 492956;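 active = inhibition above the mean over all tested compounds plus 3 SD, cut at about 30% in these data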;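 also: inhibitors block probe labeling of enzyme so polarization drops; 0% = enzyme with DMSO and 100% = wells lacking PAFAH2 protein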
# PAFAH1B2 inh – inhibitors of human PAFAH1B2 | P68402 | recombinant PAFAH1B2, FP-rhodamine activity probe, fluorescence polarization | inhibition, % at 3.39 µM | hit rate 1.2% among 340,000 | AID 492953;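 active = inhibition above the mean of all tested compounds plus 3 SD, cut at about 24% in these data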;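 also: 0% = enzyme with DMSO and 100% = wells lacking PAFAH1B2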
# ZTA DNA inh – ZTA (EBV) inhibition in EBNA-1 counter-screen; P03206; ZTA-DNA binding, fluorescence polarization; inhibition, % at 11 µM; hit rate 0.15% among 320,000; AID 2234; in the data active = inhibition above about 33%
# Target sequence (P03206 whole entry, looked up): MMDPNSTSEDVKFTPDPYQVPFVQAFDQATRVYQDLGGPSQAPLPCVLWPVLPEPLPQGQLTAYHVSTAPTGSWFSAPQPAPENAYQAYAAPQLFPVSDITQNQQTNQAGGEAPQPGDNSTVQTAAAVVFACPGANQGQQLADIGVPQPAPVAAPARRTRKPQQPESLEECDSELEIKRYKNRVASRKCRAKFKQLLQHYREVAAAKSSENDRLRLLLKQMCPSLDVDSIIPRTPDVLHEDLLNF
# rCAG binder – r(CAG) repeat RNA binding; TO-PRO-1 dye displacement fluorescence; inhibition, % at 3 µM; hit rate 1.3% among 370,000; AID 651821;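 active = inhibition above the plate cutoff, the mean of all test compounds on that plate plus 3 SD, cut at about 35% in these data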;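 also: 0% = DMSO alone and 100% = 100 µM mitoxantrone as full dye displacement; higher means more dye released from RNA so lower well fluorescence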
# EBNA-1 inhibitor – blocks EBNA-1 binding to DNA | inhibition, % at 14.8 µM | EBNA-1 DNA binding, fluorescence polarization | hit rate 0.34% among 300,000; in the data active = inhibition above about 28%
# PAFAH2 FP conf – PAFAH2 (human) inhibition, confirmed. shares compounds with PAFAH2 inh. recombinant PAFAH2, FP-rhodamine activity probe, fluorescence polarization. inhibition, % at 3.39 µM. hit rate 65% among 2,300. AID 493030;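 active = mean inhibition over three repeats above a set limit taken from the earlier primary screen, cut at about 30% in these data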;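 also: inhibitor blocks binding of rhodamine activity probe so polarization falls; 0% = enzyme with DMSO and 100% = wells lacking PAFAH2 protein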
# * hit, by the source's call; . = no result given.
SMILES,PAFAH1B3 FP inh,PAFAH2 inh,PAFAH1B2 inh,ZTA DNA inh,rCAG binder,EBNA-1 inhibitor,PAFAH2 FP conf
COc1ccc(NC(=O)COC(=O)c2cc3c(s2)CCC3)cc1,4,77*,-3,-12,.,.,82*
Nc1ccc(C(=O)OCC(=O)Nc2ccc3c(c2)OCO3)cc1[N+](=O)[O-],9,65*,8,-5,5,7,49*
Cc1c(CC(=O)O)c(=O)oc2cc(OCc3nn[nH]n3)ccc12,3,9,-3,16,0,-2,.
CSCCC(NS(=O)(=O)c1ccc2ccccc2c1)C(=O)O (stereo not drawn),6,6,11,10,4,0,.
Cn1cccc1C(=O)OCC(=O)N1CCc2ccccc21,0,31*,5,.,3,.,18
Cc1c(C#N)c(O)[nH]c(=O)c1N=Nc1ccc(S(N)(=O)=O)cc1,14,47*,9,9,20,-8,29
O=C(COC(=O)C1CC1)NCc1ccc(Cl)cc1Cl,4,64*,5,.,-2,.,46*
COc1cc(/C=C/C(=O)OCC(=O)NC(=O)NC(C)C)ccc1O,-3,13,6,0,-2,-8,.
CN1[C@H](Cc2ccccc2)COc2cc(N3CCCC3)ccc2S1(=O)=O,.,.,.,.,7,.,.
CCOC(=O)c1c(C)[nH]c(C(=O)OCC(=O)NC2(C#N)CCCCC2)c1C,3,57*,1,2,-5,4,52*
CC1(C)CCCN(C(=O)c2coc(=O)c(Br)c2)C1,11,48*,7,.,12,.,21
COc1ccc(N2C(=O)c3ccccc3NC(=O)C2C(=O)Nc2ccc(N3CCOCC3)cc2)cc1 (stereo not drawn),.,.,.,.,6,.,.
Cc1ccc(S(=O)(=O)Nc2nc3ccccc3s2)cc1,9,7,3,-5,26,7,.
CCC(c1nc2ccccc2[nH]1)N(C(=O)C1=NNC(=O)CC1)c1ccccc1 (stereo not drawn),.,.,.,.,2,.,.
COc1cc2c(cc1O)CCN(C(=O)CSc1nncn1C)[C@@H]2C,1,3,5,4,1,.,.
O=C(N/N=C/c1cc(Br)ccc1O)c1ccncc1,11,4,4,-25,5,-6,.
O=C(COC(=O)c1ccco1)Nc1ccccc1[N+](=O)[O-],2,41*,3,13,-5,2,28
CCN(CC)c1ccc(C(=O)OCC(=O)Nc2ncccn2)cc1,9,77*,6,.,0,.,70*
Cc1cc(NS(=O)(=O)c2ccc(NC(=O)CSc3nnc(-c4ccco4)n3Cc3ccco3)cc2)nc(C)n1,1,0,3,-5,17,4,.
CN(C)S(=O)(=O)c1cc(NC(=O)COC(=O)Cc2ccc(Cl)cc2Cl)ccc1Cl,-3,-2,-4,8,5,4,.
O=C(c1ccc2nc(-c3ccco3)c(-c3ccco3)nc2c1)N1CCN(c2ccccc2)CC1,13,10,-1,5,23,-17,.
NC(=O)COc1ccccc1/C=C1/SC(=O)N(CC(=O)N2CCc3ccccc3C2)C1=O,-4,1,-1,-1,4,3,.
CSc1ccccc1NC(=O)COC(=O)/C=C/c1ccco1,-12,63*,4,.,.,.,44*
COc1ccc(NS(=O)(=O)c2cc(N=Nc3c(O)[nH]c(=O)[nH]c3=O)ccc2Cl)cc1,3,7,7,.,8,.,.
CCOc1ccc(N2C(=O)/C(=C/c3cccs3)N(CC(=O)OC)C2=S)cc1,8,-2,0,-13,-3,8,.
SMILES,PAFAH1B3 FP inh,PAFAH2 inh,PAFAH1B2 inh,ZTA DNA inh,rCAG binder,EBNA-1 inhibitor,PAFAH2 FP conf
C[C@H]1COc2cc(Br)ccc2S(=O)(=O)N1Cc1cn(Cc2ccc(Cl)cc2)nn1,.,.,.,.,2,.,.
Cc1ccc(C(=O)OCC(=O)Nc2ccc3c(c2)OCO3)cc1S(=O)(=O)N1CCOCC1,4,74*,-2,-2,7,-7,76*
CC(NC(=O)COC(=O)CC(c1ccccc1)c1ccccc1)c1ccccc1 (stereo not drawn),1,59*,9,0,-10,-6,47*
CCn1c(C)nc2cc(C(=O)OC(C(F)(F)C(F)F)C(F)(F)C(F)F)ccc21,7,90*,14,6,-5,1,79*
Cc1ccc(C(=O)OCC(=O)c2ccc(Cl)s2)s1,1,74*,2,-11,1,-15,66*
COc1ccc(C(=O)CSc2nc(C)cc(C)n2)cc1C,6,42*,3,26,-5,-4,2
CCOc1ccc(-n2c(SCC(=O)Nc3ccccc3-c3ccccc3)nnc2-c2ccccc2)cc1,.,.,.,.,5,.,.
